# Laboratory results as given in PubChem BioAssay (NCATS).
# Results filed as inconclusive are left out. Unmarked numbers belong to inactive results. Calls of active or inactive are those of the source. Calls follow the shape of the dose curve; as a rule, active = well fitted curve in the direction sought with a large enough effect; inconclusive = small, poorly fitted or top-dose-only effect, or another doubt; inactive = no such curve, though single readings can be large; an effect the other way counts as inactive or inconclusive.
# What was measured:
# [1] = Quantitative highthroughput screen to assess conditional lethalithy of P12 Ichikawa cells grown in RPMI1640 with untreated serum (RPMI+s) (AID 1963881); conditions: Potency: viability; also: nearly all actives have a fitted effect of over 35% in size; also: potency is read from the fitted curve at half-maximal effect;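 as to viability: series mostly up to about 46 µM; 100% = DMSO wells and 0% = empty wells without cells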
# Outline: (§1)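 Each medium arm—HPLM with 10% dialyzed FBS, or RPMI1640 with 5 mM glucose and 10% untreated or dialyzed FBS—was screened against an 11-point, 3-fold compound titration for 48 h at 37 °C, with CellTiter-Glo luminescence as endpoint.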
# [2] = Quantitative highthroughput screen to assess conditional lethalithy of SEM cells grown in RPMI1640 with unreated serum (RPMI+s) (AID 1963883); also: nearly all actives have a fitted effect of over 35% in size; also: potency is read from the fitted curve at half-maximal effect;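 as to viability: 100% = DMSO wells and 0% = empty wells without cells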
# Outline: as §1
# [3] = Quantitative highthroughput screen to assess conditional lethalithy of NOMO1 cells grown in RPMI1640 with dialyzed fetal bovine serum (RPMI+ds) (AID 1963877); also: potency is read from the fitted curve at half-maximal effect; nearly all actives have a fitted effect of over 30% in size
# Outline: as §1
# [4] = Quantitative highthroughput screen to assess conditional lethalithy of NOMO1 cells grown in Human Plasma-Like Medium with dialyzed fetal bovine serum (HPLM+ds) (AID 1963878); also: potency is read from the fitted curve at half-maximal effect; nearly all actives have a fitted effect of over 35% in size
# Outline: as §1
# [5] = Quantitative highthroughput screen to assess conditional lethalithy of P12 Ichikawa cells grown in Human Plasma-Like Medium with dialyzed fetal bovine serum (HPLM+ds) (AID 1963879); conditions: Potency: viability; also: nearly all actives have a fitted effect of over 35% in size; also: potency is read from the fitted curve at half-maximal effect; as to viability: series mostly up to about 46 µM
# Outline: as §1
# [6] = Quantitative highthroughput screen to assess conditional lethalithy of NOMO1 cells grown in RPMI1640 with untreated serum (RPMI+s) (AID 1963876)
# Outline: as §1
# [7] = Quantitative highthroughput screen to assess conditional lethalithy of P12 Ichikawa cells grown in RPMI1640 with dialyzed fetal bovine serum (RPMI+ds) (AID 1963880); conditions: Potency: P12-Ichikawa viability; also: nearly all actives have a fitted effect of over 35% in size; also: potency is read from the fitted curve at half-maximal effect;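 as to viability: 100% = DMSO wells and 0% = empty wells on each plate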
# Outline: as §1
# [8] = Quantitative highthroughput screen to assess conditional lethalithy of SEM cells grown in Human Plasma-Like Medium with dialyzed fetal bovine serum (HPLM+ds) (AID 1963882); also: nearly all actives have a fitted effect of over 35% in size; also: potency is read from the fitted curve at half-maximal effect; as to viability: series mostly up to about 46 µM
# Outline: as §1
# [9] = Cellular viability qHTS for adrenocortical cancer (ACC) cell line SW-13 (AID 1963989); conditions: SW-13 ACC cells viability, CellTiter-Glo, 48 h; activity (max response): active compounds read low; also: nearly all actives have a fitted effect of over 65% in size; also: potency is read from the fitted curve at half-maximal effect;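 as to activity (max response): cells grown in serum-free medium with ITS supplement; % is scaled to controls: 0 for no effect and ±100 for the full control effect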
# Outline: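 Viability was read as CellTiter-Glo luminescence after 48 h compound treatment (up to 46 uM final) of SW-13 cells grown serum-free; titration curves were fit with a four-parameter logistic model to give IC50 and efficacy.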
# [10] = Cellular viability qHTS for adrenocortical cancer (ACC) cell line NCI-H295R (AID 1963990); also: potency is read from the fitted curve at half-maximal effect; nearly all actives have a fitted effect of over 60% in size
# Outline: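 CellTiter-Glo ATP luminescence, read 48 h after compound addition, measured viability of NCI-H295R adrenocortical cells grown serum-free with ITS. Final concentrations spanned up to 46 uM. Data normalized to DMSO and doxorubicin, fitted for IC50 and maximal response.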
# [11] = Quantitative highthroughput screen to assess conditional lethalithy of SEM cells grown in RPMI1640 with dialyzed fetal bovine serum (RPMI+ds) (AID 1963884)
# Outline: as §1
smiles,measurement,setting,value
O=C1CCC[C@@H]2[C@H]3CCCN4CCC[C@@H](CN12)[C@@H]34,Potency,[1],inactive
same,Potency,[2],inactive
COc1ccc2c(c1)CN(C)CC2c1ccc(Cl)c(Cl)c1 (configuration not stated),Potency,[3],9350 nM (active)
same,Potency,[4],3320 nM (active)
same,Potency,[5],inactive
C[C@]12COC(=O)C[C@@H]1CC[C@@H]1[C@H]2CC[C@@]2(C)[C@H]1CC[C@]2(C)O,Potency,[6],inactive
same,Potency,[7],inactive
same,Potency,[1],inactive
same,Potency,[8],inactive
O=c1[nH]c2ccc(Cl)cc2c(N[C@@H]2CN3CCC2CC3)c1-c1nc2ccccc2[nH]1,Potency,[5],469 nM (active)
same,Potency,[7],372 nM (active)
same,Potency,[1],166 nM (active)
same,Potency,[8],41.8 nM (active)
same,Potency,[9],3550 nM (active)
same,Potency,[10],355 nM (active)
C[C@@H]1[C@@H](CC(C[C@H]2O[C@@H]3O[C@]4(C)CC[C@@H]5[C@H](C)CC[C@@H]([C@H]2C)[C@@]35OO4)C[S+](=O)([O-])c2ccc(COC(=O)N(C)C)cc2)O[C@@H]2O[C@]3(C)CC[C@H]4[C@H](C)CC[C@@H]1[C@@]24OO3 (some centres not stated),Potency,[5],3320 nM (active)
same,Potency,[2],418 nM (active)
C[C@@]12OC(=O)[C@]1([C@@H](O)[C@@H]1C=CCCC1)NC(=O)[C@H]2CCCl,Potency,[5],235 nM (active)
same,Potency,[7],187 nM (active)
same,Potency,[8],52.6 nM (active)
CC[C@H]1C=CC=CC[C@@H](C)[C@H](O)[C@@](C)(O)C(=O)[C@@H](C)[C@H](O)[C@@H](C)C(=O)[C@@H](C)[C@H](O)[C@@H](C)C=CC(=O)O[C@@H]2[C@@H](C)[C@H](CC1)O[C@]1(CC[C@H](C)[C@H](C[C@@H](C)O)O1)[C@H]2C,Potency,[5],11800 nM (active)
same,Potency,[7],5260 nM (active)
same,Potency,[8],5900 nM (active)
CC(=CCCC1=CCC(C2=CC(=O)OC2O)OC1O)CCC1=C(C)CCCC1(C)C (configuration not stated),Potency,[5],inactive
same,Potency,[1],inactive
same,Potency,[8],inactive
C[C@@H]1[C@@H](C(=O)C[C@H]2O[C@@H]3O[C@]4(C)CC[C@@H]5[C@H](C)CC[C@@H]([C@H]2C)[C@@]35OO4)O[C@@H]2O[C@]3(C)CC[C@H]4[C@H](C)CC[C@@H]1[C@@]24OO3,Potency,[5],23500 nM (active)
same,Potency,[11],23500 nM (active)
CC(C)CC(N(C)C)C1(c2ccc(Cl)cc2)CCC1 (configuration not stated),Potency,[6],inactive
same,activity (max response),[9],-12.4%
CC(=O)OCC1=C(C(=O)O)N2C(=O)[C@@H](N)[C@@H]2SC1,Potency,[5],1480 nM (active)
same,Potency,[7],2350 nM (active)
